Laboratory results taken from PubChem BioAssay (NCATS).
Records with an inconclusive call do not appear. Activity calls are given as the source filed them. Calls follow the shape of the dose curve; as a rule, active = well fitted inhibition curve with a large enough effect; inconclusive = small, poorly fitted or top-dose-only effect; inactive = flat fitted curve, though single readings scatter. Where a SMILES comes first, the peptide text is derived from it. Bridges are numbered along the chain shown (N, C = ends). [ ]: non-standard residue; d: D form. The star is where a group is joined. X1 = CC[C@@H](C)[C@@H](N)C1=N[C@H](C(=O)*)CS1; d(aIle) = CC[C@H](C)[C@@H](N)C(=O)O; dOrn = NCCC[C@@H](N)C(=O)O

Assay: Drug repurposing screens with cells derived from glioblastoma tumor samples (AID 1345199); also: nearly all actives have a fitted effect of over 40% in size
Details: GBM patient neurospheres viability, ATP luminescence, 48 h; at 20 µM (top of the series); tumour line C
Summary of the method: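 Primary testing used CD133+ neurospheres from four GBM patients, seven concentrations, 48 h exposure and ATP-based viability; confirmation added three slower-growing patient lines.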
% is scaled to controls: 0 for no effect and ±100 for the full control effect.

SMILES | activity, negative = cell killing
CCCCC[C@H](O)/C=C/[C@H]1[C@H](O)CC(=O)[C@@H]1CCCCCCC(=O)O | 1.46% (inactive)
O=C(O)Cc1cc(I)c(Oc2ccc(O)c(I)c2)c(I)c1 | -19.1% (inactive)
CC[C@@H](C)[C@@H](N)C1=N[C@H](C(=O)N[C@@H](CC(C)C)C(=O)N[C@@H](CCC(=O)O)C(=O)N[C@@H](C(=O)N[C@@H]2CCCCNC(=O)[C@@H](CC(N)=O)NC(=O)[C@@H](CC(=O)O)NC(=O)[C@@H](Cc3cnc[nH]3)NC(=O)[C@@H](Cc3ccccc3)NC(=O)[C@@H]([C@H](C)CC)NC(=O)[C@@H](CCCN)NC2=O)[C@@H](C)CC)CS1 (X1-LE[d(aIle)][dK][dOrn][dI][dF][dH][dD][dN]; lactam 4-C) | 4.06% (inactive)
COc1ccc2c(c1)N(C[C@H](C)CN(C)C)c1ccccc1S2 | 13% (inactive)
O=C(O)CCC(=O)c1ccc(-c2ccccc2)cc1 | -5.86% (inactive)

Same assay, conditions: GBM patient neurospheres viability, ATP luminescence, 48 h; at 21.2 µM (top of the series); tumour line B

SMILES | activity, negative = cell killing
CCCCC[C@H](O)/C=C/[C@H]1[C@H](O)CC(=O)[C@@H]1CCCCCCC(=O)O | -10.6% (inactive)
O=C(O)Cc1cc(I)c(Oc2ccc(O)c(I)c2)c(I)c1 | 6.94% (inactive)
CC[C@@H](C)[C@@H](N)C1=N[C@H](C(=O)N[C@@H](CC(C)C)C(=O)N[C@@H](CCC(=O)O)C(=O)N[C@@H](C(=O)N[C@@H]2CCCCNC(=O)[C@@H](CC(N)=O)NC(=O)[C@@H](CC(=O)O)NC(=O)[C@@H](Cc3cnc[nH]3)NC(=O)[C@@H](Cc3ccccc3)NC(=O)[C@@H]([C@H](C)CC)NC(=O)[C@@H](CCCN)NC2=O)[C@@H](C)CC)CS1 (X1-LE[d(aIle)][dK][dOrn][dI][dF][dH][dD][dN]; lactam 4-C) | -2.34% (inactive)
O=C(O)CCC(=O)c1ccc(-c2ccccc2)cc1 | -10% (inactive)

Same assay, conditions: GBM patient neurospheres viability, ATP luminescence, 48 h; at 21.2 µM (top of the series); tumour line D

SMILES | activity, negative = cell killing
CCCCC[C@H](O)/C=C/[C@H]1[C@H](O)CC(=O)[C@@H]1CCCCCCC(=O)O | -20.2% (inactive)
O=C(O)Cc1cc(I)c(Oc2ccc(O)c(I)c2)c(I)c1 | 9.76% (inactive)
CC[C@@H](C)[C@@H](N)C1=N[C@H](C(=O)N[C@@H](CC(C)C)C(=O)N[C@@H](CCC(=O)O)C(=O)N[C@@H](C(=O)N[C@@H]2CCCCNC(=O)[C@@H](CC(N)=O)NC(=O)[C@@H](CC(=O)O)NC(=O)[C@@H](Cc3cnc[nH]3)NC(=O)[C@@H](Cc3ccccc3)NC(=O)[C@@H]([C@H](C)CC)NC(=O)[C@@H](CCCN)NC2=O)[C@@H](C)CC)CS1 (X1-LE[d(aIle)][dK][dOrn][dI][dF][dH][dD][dN]; lactam 4-C) | -0.888% (inactive)
O=C(O)CCC(=O)c1ccc(-c2ccccc2)cc1 | -17.7% (inactive)

Same assay, conditions: GBM patient neurospheres viability, ATP luminescence, 48 h; at 45.9 µM (top of the series); tumour line B

SMILES | activity, negative = cell killing
CCCCCCCCCCCC(=O)N(CCO)CCO | -26.4% (inactive)
CCOC(=O)C1=C(COCCN)NC(C)=C(C(=O)OC)C1c1ccccc1Cl (stereo not given) | -28.9% (inactive)
O=C(OCc1ccccc1)c1ccc(O)cc1 | -16.7% (inactive)
C#C[C@]1(O)CC[C@@H]2[C@H]3CCC4=CC(=O)CC[C@H]4[C@H]3C(=C)C[C@@]21CC | 2.86% (inactive)
CC(C)(C)c1ccc2c(S(=O)(=O)O)c(C(C)(C)C)ccc2c1 | 0.454% (inactive)
C=C1[C@H](CO)[C@@H](O)C[C@@H]1n1cnc2c(=O)[nH]c(N)nc21 | -13.2% (inactive)
COc1cc(C)c(/C=C/C(C)=C/C=C/C(C)=C/C(=O)O)c(C)c1C | -16.3% (inactive)
CC1=C(/C=C/C(C)=C/C=C/C(C)=C/C(=O)Oc2c(C)c(C)c3c(c2C)CC[C@@](C)(CCC[C@H](C)CCC[C@H](C)CCCC(C)C)O3)C(C)(C)CCC1 | -7.62% (inactive)
CSc1nc2cc(Oc3cccc(Cl)c3Cl)c(Cl)cc2[nH]1 | -12.6% (inactive)
CC[C@@H](C)[C@@H](N)C1=N[C@H](C(=O)N[C@@H](CC(C)C)C(=O)N[C@@H](CCC(=O)O)C(=O)N[C@@H](C(=O)N[C@@H]2CCCCNC(=O)[C@@H](CC(N)=O)NC(=O)[C@@H](CC(=O)O)NC(=O)[C@@H](Cc3cnc[nH]3)NC(=O)[C@@H](Cc3ccccc3)NC(=O)[C@@H]([C@H](C)CC)NC(=O)[C@@H](CCCN)NC2=O)[C@@H](C)CC)CS1 (X1-LE[d(aIle)][dK][dOrn][dI][dF][dH][dD][dN]; lactam 4-C) | -12.2% (inactive)
N[C@@H](Cc1cc(I)c(Oc2ccc(O)c(I)c2)c(I)c1)C(=O)O | 0.914% (inactive)
Cc1c(N)nc([C@H](CC(N)=O)NC[C@H](N)C(N)=O)nc1C(=O)N[C@H](C(=O)N[C@H](C)[C@@H](O)[C@H](C)C(=O)N[C@H](C(=O)NCCc1nc(-c2nc(C(=O)NCCCCN=C(N)N)cs2)cs1)[C@@H](C)O)[C@@H](O[C@@H]1O[C@@H](CO)[C@@H](O)[C@H](O)[C@@H]1O[C@H]1O[C@H](CO)[C@@H](O)[C@H](OC(N)=O)[C@@H]1O)c1cnc[nH]1 | -16.7% (inactive)
CO[C@H]1C[C@@H]2CC[C@@H](C)[C@@](O)(O2)C(=O)C(=O)N2CCCC[C@H]2C(=O)O[C@H]([C@H](C)C[C@@H]2CC[C@@H](OC(=O)C(C)(CO)CO)[C@H](OC)C2)CC(=O)[C@H](C)/C=C(\C)[C@@H](O)[C@@H](OC)C(=O)[C@H](C)C[C@H](C)/C=C/C=C/C=C/1C | -14.4% (inactive)
CC(=O)Oc1cccc2c1C(=O)c1c(OC(C)=O)cc(C(=O)O)cc1C2=O | -17.6% (inactive)
C/C(=C\C(=O)OCCCCCCCCC(=O)O)C[C@@H]1OC[C@H](C[C@@H]2O[C@H]2[C@@H](C)[C@H](C)O)[C@@H](O)[C@H]1O | -19.6% (inactive)
CCCCC(=O)O[C@H]1CC[C@H]2[C@@H]3CCc4cc(O)ccc4[C@H]3CC[C@]12C | -20.6% (inactive)
Cc1c(Cl)cccc1Nc1ncccc1C(=O)O | -16.8% (inactive)
CN(C)CCCSc1ccccc1NC(=O)/C=C/c1ccccc1 | -25.4% (inactive)
O=C1c2ccccc2C(=O)c2c1ccc(O)c2O | -22.8% (inactive)
C[C@]12CC[C@@H]3c4ccc(OC(=O)c5ccccc5)cc4CC[C@H]3[C@@H]1CC[C@@H]2O | -25.4% (inactive)
CC1CC(OC(=O)C(O)c2ccccc2)CC(C)(C)C1 (stereo not given) | -16.2% (inactive)
CC(C)=CCC/C(C)=C/CC/C(C)=C/CC/C(C)=C/CC1=C(C)C(=O)c2ccccc2C1=O | -29.7% (inactive)
